Laboratory results published in PubChem BioAssay (Tox21).
Inconclusive results are not listed. Activity calls are given as the source filed them. Unless noted, calls come from the whole dose curve; as a rule, active = well fitted curve in the direction sought with a large enough effect in the repeat runs; inconclusive = weak or mixed curves; inactive = no such curve, though single readings can be large; an effect the other way counts as inactive or inconclusive.

Experiments:
[1] = qHTS assay for small molecules that induce genotoxicity in human embryonic kidney cells expressing luciferase-tagged ATAD5 (AID 651632); note: nearly all actives have a fitted effect of over 15% in size
Method in brief: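 Cells were seeded at 2,000 per well, dosed with compound, and incubated 16 hr at 37C in 5% CO2. Luciferase activity was then quantified after a 30 min room-temperature incubation with Amplite.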

[2] = qHTS assay for small molecule agonists of the p53 signaling pathway - cell viability (AID 651633; calls by dose curve;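 note: p53RE-bla HCT reporter cells with a stable beta-lactamase p53 reporter; series mostly up to about 83 µM; nearly all actives have a fitted effect of over 30% in size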)
Method in brief: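 Viability counter-read: CellTiter-Glo luminescence (30 min, room temperature) in the same p53RE-bla plates. These plates had been exposed to compounds for 16 h at 37 C.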

[3] = qHTS assay for small molecules that induce genotoxicity in human embryonic kidney cells expressing luciferase-tagged ATAD5 - cell viability (AID 651634; calls by dose curve; note: nearly all actives have a fitted effect of over 25% in size; note: potency is the fitted concentration of half-maximal effect)
Method in brief: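 Cells (HEK293T, luciferase-tagged ATAD5) are seeded at 2,000 per well, dosed with compound or DMSO vehicle, and incubated 15.5 hr at 37C and 5% CO2. CellTiter-Fluor is added for 30 min before fluorescence is measured.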

[4] = qHTS assay for small molecule disruptors of the mitochondrial membrane potential - cell viability (AID 720634; calls by dose curve;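 note: human HepG2 liver cancer cells; series mostly up to about 83 µM; nearly all actives have a fitted effect of over 20% in size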)
Method in brief: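 Cytotoxicity was measured by ATP quantitation in HepG2 wells that had first been treated with compound for 1 hr and stained with m-MPI dye; CellTiter-Glo incubation was 30 min at room temperature.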

[5] = qHTS assay to test for compound auto fluorescence at 590 nm (red) in HepG2 cells (AID 720674)
Method in brief: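 1 hr compound incubation on HepG2 cells, 37 C, 5% CO2; plate read ex 540 nm / em 590 nm; intensities reported as Rose Bengal sodium equivalents.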

[6] = qHTS assay to test for compound auto fluorescence at 460 nm (blue) in HEK293 cells (AID 720678)
Method in brief: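 HEK293, 2,000 cells/well, 10% dialyzed FBS; attach 4-5 hr 37C; pin compound or DMSO; o/n 37C/5% CO2; fluorescence 405/460 nm; triamterene-equivalent units.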

[7] = qHTS assay to test for compound auto fluorescence at 590 nm (red) in HEK293 cells (AID 720679)
Method in brief: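 Intensity at 540nm excitation and 590nm emission is reported as Rose Bengal sodium-equivalent autofluorescence. Measurements followed overnight exposure (37C, 5% CO2) of HEK293 cells, 2,000 per well, to 23 nL compound.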

[8] = qHTS assay to test for compound auto fluorescence at 535 nm (green) in HEK293 cells (AID 720680)
[9] = qHTS assay to test for compound auto fluorescence at 460 nm (blue) in HEK293 cell free culture (AID 720681)
Method in brief: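 Blue fluorescence (Ex 405/Em 460 nm, triamterene-equivalent) was read immediately after pin transfer of compound or DMSO into medium (DMEM, 10% FBS) without cells.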

[10] = qHTS assay to test for compound auto fluorescence at 535 nm (green) in HEK293 cell free culture (AID 720682)
Method in brief: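 Fluorescein serves as the green reference fluorophore; each compound's intrinsic emission at 535 nm (excitation 485 nm) is reported as an equivalent amount of that dye, measured in serum-containing DMEM without cells.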

[11] = qHTS assay to test for compound auto fluorescence at 590 nm (red) in HEK293 cell free culture (AID 720683)
Method in brief: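 Red-channel autofluorescence of compounds in culture medium (DMEM, 10% FBS), no cells, measured at 540/590 nm. Rose Bengal sodium is the reference fluorophore for equivalence.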

[12] = qHTS assay to test for compound auto fluorescence at 590 nm (red) in HepG2 cell free culture (AID 720684)
Method in brief: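 No cells present: MEM + 10% FBS only. Compound pinned in, red label read (540/590 nm). Activity = fluorescence equivalent to Rose Bengal sodium.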

[13] = qHTS assay to test for compound auto fluorescence at 535 nm (green) in HepG2 cell free culture (AID 720686)
[14] = qHTS assay to test for compound auto fluorescence at 460 nm (blue) in HepG2 cells (AID 720687)
Method in brief: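 Blue-channel autofluorescence (Ex/Em 405/460 nm, triamterene-equivalent) was measured after 1 hr compound exposure at 37 C, 5% CO2. Cells were HepG2, plated overnight at 37 C in MEM plus 10% FBS.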

[15] = biological target: Glucocorticoid receptor (Homo sapiens) (UniProt P04150); assay: qHTS assay to identify small molecule agonists of the glucocorticoid receptor (GR) signaling pathway (AID 720691; active = well fitted activation curve with a large enough effect in the signal ratio in the repeat runs, not every such curve was filed as active; the % refers to the signal ratio)
Method in brief: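 Steps: seed GR-bla HeLa cells, incubate 4 h at 37 C/5% CO2; pin-transfer DMSO-dissolved compounds; incubate 18 h at 37 C; add LiveBLAzer B/G FRET substrate; after 2 h at room temperature, measure fluorescence.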

[16] = biological target: Glucocorticoid receptor (Homo sapiens) (UniProt P04150); assay: qHTS assay to identify small molecule antagonists of the glucocorticoid receptor (GR) signaling pathway (AID 720692; active = well fitted inhibition curve with a large enough effect in the signal ratio in the repeat runs, not every such curve was filed as active; the % refers to the signal ratio)
Method in brief: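 Antagonism was scored as loss of dexamethasone-driven (5 nM final) reporter signal in HeLa cells bearing a glucocorticoid response element–beta-lactamase construct, after 18 h compound exposure at 37 C and 2 h FRET substrate loading.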

[17] = qHTS assay to test for compound auto fluorescence at 535 nm (green) in HepG2 cells (AID 720675)
[18] = qHTS assay to test for compound auto fluorescence at 460 nm (blue) in HepG2 cell free culture (AID 720685)
Method in brief: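 Cell-free plates of MEM plus 10% FBS received 23 nL compound or DMSO vehicle; blue-channel (405/460 nm) intensity scored against triamterene as reference fluorophore.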

[19] = qHTS assay for small molecule disruptors of the mitochondrial membrane potential (AID 720635)
Method in brief: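 Mitochondrial membrane potential tracked with Mito-MPS dye, red aggregates (ex 540/em 590 nm) against green monomers (ex 490/em 535 nm). Compound treatment 1 hr at 37C, dye 30 min in HepG2.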

Measured: Potency

Chain of Glucocorticoid receptor (Homo sapiens) (P04150 whole entry, looked up): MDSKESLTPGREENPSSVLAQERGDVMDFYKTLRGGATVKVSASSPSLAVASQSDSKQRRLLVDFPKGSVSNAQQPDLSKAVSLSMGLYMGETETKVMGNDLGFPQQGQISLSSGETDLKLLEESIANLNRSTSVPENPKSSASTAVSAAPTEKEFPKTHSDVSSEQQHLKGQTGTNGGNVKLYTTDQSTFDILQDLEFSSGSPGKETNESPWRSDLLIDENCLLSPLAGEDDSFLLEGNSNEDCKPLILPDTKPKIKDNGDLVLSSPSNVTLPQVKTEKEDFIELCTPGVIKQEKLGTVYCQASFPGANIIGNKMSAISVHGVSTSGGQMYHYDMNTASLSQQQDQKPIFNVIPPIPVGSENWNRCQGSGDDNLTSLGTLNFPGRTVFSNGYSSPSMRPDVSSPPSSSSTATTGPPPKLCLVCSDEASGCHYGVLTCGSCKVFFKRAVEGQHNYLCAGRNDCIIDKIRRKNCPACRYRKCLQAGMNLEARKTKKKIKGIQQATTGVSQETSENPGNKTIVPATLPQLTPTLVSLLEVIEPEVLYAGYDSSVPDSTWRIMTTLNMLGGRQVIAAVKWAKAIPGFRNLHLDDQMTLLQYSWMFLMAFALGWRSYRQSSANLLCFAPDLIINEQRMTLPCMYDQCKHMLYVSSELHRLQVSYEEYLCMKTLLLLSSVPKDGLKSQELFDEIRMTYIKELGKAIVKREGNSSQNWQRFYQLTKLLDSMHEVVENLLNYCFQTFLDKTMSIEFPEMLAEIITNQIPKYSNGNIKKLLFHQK

COc1ccc(C=O)cc1O
not listed: [17] | [18] | [19]
inactive: all other assays above

COc1cc(CCN)cc(OC)c1OC
not listed: [6] | [19]
inactive: all other assays above

CCOC(=O)C(Cl)Cc1cc(-n2nc(C)n(C(F)F)c2=O)c(F)cc1Cl (centres undefined)
not listed: [4] | [12] | [16] | [19]
inactive: all other assays above

N#CN
not listed: [4] | [16]
inactive: all other assays above

CCC1(c2ccccc2)C(=O)N(COC)C(=O)N(COC)C1=O
not listed: [9] | [18] | [19]
inactive: all other assays above

Cc1ccc(Cl)c(O)c1
not listed: [6] | [9] | [10] | [12] | [19]
inactive: all other assays above

Cc1ccc(S(=O)(=O)N[C@@H](CCCCN)C(=O)CCl)cc1
active: [3] 29.8 µM
not listed: [1] | [2] | [4] | [16] | [17] | [19]
inactive: all other assays above

CCC(=O)c1ccc(Cl)cc1
not listed: [2] | [17] | [19]
inactive: all other assays above
